The source of these data is PubChem BioAssay AID547 (Emory University Molecular Libraries Screening Center, 2006).

The campaign covered roughly 1,300 compounds. About 10 (0.8%) were called active. The sample as a whole holds a higher share of actives than the screen did. Values without a mark were called inactive. The rule behind the calls is not given here.

This assay has as its target Chaperone protein DnaK (Escherichia coli (strain K12)) (UniProt P0A6Y8). The assay is described as follows: E. coli DnaK chaperone inhibitors, primary screen, luminescence, E. coli K12 (AID 547).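 Note: tested at 10 µM.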 The following applies: DnaK chaperone assay, luminescence read-out; active compounds read low.
In the case of `CC(CCc1ccccc1)NCC(O)c1ccc(O)c(C(N)=O)c1` (stereo unspecified), the luminescence is 2.8e+06 cps.

For `Nc1c(S(=O)(=O)O)cc(Nc2ccc(Nc3nc(Cl)nc(Nc4ccc(S(=O)(=O)O)cc4)n3)c(S(=O)(=O)O)c2)c2c1C(=O)c1ccccc1C2=O`, the luminescence was 1.6e+06 cps (active).

Consider `CNC(=O)[C@H]1O[C@@H](n2cnc3c(N)ncnc32)C(O)[C@H]1O` (stereo partly specified), for which the luminescence was 2.5e+06 cps.

`CC1(C)C(=O)N(CCN2CCC(C(=O)c3ccc(F)cc3)CC2)c2ccccc21`: the luminescence is 2.6e+06 cps.

As to `OCc1ccc(-c2nn(Cc3ccccc3)c3ccccc23)o1`, the luminescence was 2.1e+06 cps.

Take `NC[C@H](O)c1ccc(O)c(O)c1`: the luminescence was 2.6e+06 cps.

In the case of `NC(N)=NCCSSCCN=C(N)N`, the luminescence was 3e+06 cps.

Consider `COc1ccccc1N1CCN(CCN2C(=O)CC3(CCCC3)CC2=O)CC1`, for which the luminescence is 3.1e+06 cps.

In the case of `CNC[C@H](O)c1cccc(O)c1`, the luminescence was 2.3e+06 cps.

Turning to `CCCCC1C(=O)N(c2ccccc2)N(c2ccccc2)C1=O`, the luminescence was 2.6e+06 cps.

With `O=C(O)c1cc2cc(F)ccc2[nH]1`, the luminescence was 2.1e+06 cps.

In the case of `Nc1ccc(N2C(=O)c3ccccc3C2=O)c(Cl)c1`, the luminescence is 2.7e+06 cps.

As to `NCCc1cnc[nH]1`, the luminescence was 3.3e+06 cps.

In the case of `CCCCCCCCCCCCCCCCOCC(COCC(F)(F)F)OP(=O)(O)OCO` (stereo unspecified), the luminescence was 2.4e+06 cps.

`C=CC[C@H](N)C(=O)O`: the luminescence was 2.5e+06 cps.

On to `CCC(NC(C)C)C(O)c1ccc(O)c(O)c1` (stereo unspecified), for which the luminescence is 2.2e+06 cps.

As for `O=C(O)CNC(=O)C(CS)Cc1ccccc1` (stereo unspecified), the luminescence was 2.3e+06 cps.

Regarding `CC(=O)N[C@H](C(=O)O)C(C)(C)SN=O`, the luminescence is 2.5e+06 cps.

Take `Fc1ccc(C(OCCCc2cnc[nH]2)c2ccc(F)cc2)cc1`: the luminescence was 2.6e+06 cps.

Consider `C=Cc1c(C)c2cc3[nH]c(cc4nc(cc5nc(cc1[nH]2)C(C)=C5CCC(=O)O)C(CCC(=O)O)=C4C)c(C)c3C=C`, for which the luminescence was 2e+06 cps.

For the molecule `N.N.O=C(O)C1(C(=O)O)CCC1.[Pt+2]`, the luminescence is 2.5e+06 cps.

Regarding `[N-]=[N+]=Nc1ccc(C(=O)CSC[C@H](NC(=O)CC[C@H](N)C(=O)O)C(=O)NCC(=O)O)cc1`, the luminescence was 1.6e+06 cps (active).

For the molecule `NCCCCCCCCCCN`, the luminescence was 2.6e+06 cps.

With `C=CCc1ccccc1OCC(O)CNC(C)C` (stereo unspecified), the luminescence was 2.8e+06 cps.

Take `C[N+](C)(C)CCOC(N)=O`: the luminescence is 2.6e+06 cps.

As for `Nc1nc(SCc2ccc([N+](=O)[O-])cc2)c2ncn([C@@H]3O[C@H](CO)[C@H](O)C3O)c2n1` (stereo partly specified), the luminescence is 2.7e+06 cps.

Turning to `Cc1cc(N)c2ccccc2[n+]1CCCCCCCCCCCCCC[n+]1c(C)cc(N)c2ccccc21`, the luminescence is 3e+06 cps.

Consider `CC1(NCC(O)COc2cccc3[nH]ccc23)CCC(C(C)(C)NC(=O)CBr)CC1` (stereo unspecified), for which the luminescence was 2.2e+06 cps.

`CC[N+](C)(C)Cc1ccccc1Br`: the luminescence was 2.5e+06 cps.

Take `NC(=NCc1ccccc1)NC(=O)c1nc(Cl)c(N)nc1N`: the luminescence was 2.1e+06 cps.

Regarding `O=C(c1ccc(F)cc1)C1CCN(CCn2c(=O)[nH]c3ccccc3c2=O)CC1`, the luminescence was 1.7e+06 cps (active).

In the case of `N[C@@H](CC(=O)O)C(=O)O`, the luminescence was 2.4e+06 cps.

With `NC[C@@H]1O[C@H](C23CC4CC(CC(C4)C2)C3)Cc2c1ccc(O)c2O`, the luminescence is 3e+06 cps.

Turning to `COc1cc([C@@H]2c3cc4c(cc3[C@H](O)C3COC(=O)[C@@H]32)OCO4)cc(OC)c1OC` (stereo partly specified), the luminescence is 2.6e+06 cps.

As to `O=C(O)c1ccccc1Nc1ccccc1`, the luminescence is 2.2e+06 cps.

For the molecule `CCCCCCCC/C=C\CCCCCCCC(=O)NCCc1ccc(O)c(O)c1`, the luminescence is 1.5e+06 cps (active).

With `COc1cc2c(cc1OC)-c1cc(=Nc3c(C)cc(C)cc3C)n(C)c(=O)n1CC2`, the luminescence was 2.5e+06 cps.

As for `CCC1(O)CC2CN(CCc3c([nH]c4ccccc34)[C@@](C(=O)OC)(c3cc4c(cc3OC)N(C)C3[C@]45CCN4CC=C[C@@](CC)([C@@H](OC(C)=O)[C@]3(O)C(=O)OC)[C@H]45)C2)C1` (stereo partly specified), the luminescence is 2.4e+06 cps.

Consider `C[C@H]1CC2C3CCC4=CC(=O)C=C[C@]4(C)[C@@]3(Cl)[C@@H](O)C[C@]2(C)[C@@]1(O)C(=O)CO` (stereo partly specified), for which the luminescence is 2.6e+06 cps.

Turning to `CCSC(=N)N`, the luminescence was 2.4e+06 cps.

Turning to `COc1ccccc1N1CCN(CCCCNC(=O)c2ccc3ccccc3c2)CC1`, the luminescence is 2.7e+06 cps.

Take `C#CC(N)CCC(=O)O` (stereo unspecified): the luminescence was 2.7e+06 cps.

As to `O=C1C2C=CC=CC2=NC(=S)N1CCN1CCC(=C(c2ccc(F)cc2)c2ccc(F)cc2)CC1` (stereo unspecified), the luminescence is 2.9e+06 cps.

In the case of `CCn1c(=O)c2[nH]c(-c3ccccc3)nc2n(CC)c1=O`, the luminescence was 2.8e+06 cps.

Turning to `O=S(=O)(NCCNC/C=C/c1ccc(Br)cc1)c1cccc2cnccc12`, the luminescence was 2.4e+06 cps.

As for `O=C(O)C1=CCCNC1`, the luminescence was 2.8e+06 cps.

Take `O=C(CCc1ccc(O)cc1)c1c(O)cc(O)cc1O`: the luminescence was 2.4e+06 cps.

On to `CCSC(N)=Nc1ccc(C(F)(F)F)cc1`, for which the luminescence was 2.3e+06 cps.

For the molecule `O=c1cc(-c2ccccc2)[nH]c2nc(Cl)ccc12`, the luminescence is 2.7e+06 cps.

For the molecule `C#C[C@]1(O)CC[C@H]2[C@@H]3CCC4=Cc5oncc5CC4(C)[C@H]3CCC21C` (stereo partly specified), the luminescence is 3e+06 cps.

`NCCS`: the luminescence was 2.4e+06 cps.
